tim23-1 inh – growth inhibitors of tim23-1 mutant yeast; S. cerevisiae tim23-1 growth, BacTiter-Glo luminescence, 24 h; inhibition, % at 20 µM; 330,000 tested, 1.3% active;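 active = growth inhibition of the mutant yeast at or above 50%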;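 note: temperature-sensitive mutant grown at 25 °C; plate controls were DMSO-treated mutant yeast for no effect and medium wells lacking yeast for full effect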
PfHsp90 yeast 2 – inhibits growth of yeast expressing Plasmodium falciparum Hsp90. S. cerevisiae expressing PfHsp90, BacTiter-Glo ATP, 48 h; yeast lacking PDR1 and PDR3 efflux regulators. inhibition, % at 9.4 µM. AID 504621. 310,000 tested, 0.32% active;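 active = every replicate shows inhibition above about 80%, whatever the replicate mean, limit read from the data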;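 note: 0% = DMSO neutral controls and 100% = 20 µM radicicol positive controls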
TIM10 inh – inhibits growth of TIM10 yeast strain. 330,000 tested, 1.4% active. S. cerevisiae TIM10 strain growth, BacTiter-Glo luminescence, 24 h. AID 463195. inhibition, % at 10 µM;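 active = inhibition of 40% or more at the single tested concentration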;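 note: wild-type TIM10 isogenic control strain grown at permissive 25 °C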
SUMO Mot1 rescue – SUMOylation pathway inhibition by Mot1-301 growth rescue. growth rescue, % at 18.8 µM. 320,000 tested, 1% active. AID 2716. S. cerevisiae Mot1-301 growth rescue, ATP luminescence, 38.5C; percent above DMSO median, 100 means doubled;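 active = every valid replicate shows activation above 250% relative to neutral control wells; inactive = the rest, any valid replicate at or below 250%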;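 note: OY570 slx delta 5 strain wells were the positive control but not used for scaling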
tim10-1 inh – growth inhibitors of tim10-1 mutant yeast; inhibition, % at 20 µM; 330,000 tested, 2.2% active; S. cerevisiae tim10-1 ts strain growth, BacTiter-Glo, 24 h;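 active = inhibition of at least 40%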;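 note: mutant grown at 25 °C; 0% = DMSO wells with yeast and 100% = wells holding no yeast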
tim10-1 conf – tim10-1 yeast growth inhibition, confirmed | shares compounds with tim10-1 inh | S. cerevisiae tim10-1 ts strain growth, BacTiter-Glo, 24 h | inhibition, % at 20 µM | 7,400 tested, 56% active | AID 463213;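 active = inhibition of yeast growth at or above a set limit in either of two repeat tests at 20 µM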;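 note: tim10-1 mutant grown at permissive 25 °C to find synthetic lethal compounds; 0% = DMSO yeast wells and 100% = medium wells without yeast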
* hit, by the source's call; ! = a repeat was not active. A selection: hits, their analogues and other compounds. The true share with any hit is near 4.4%.

For COCCCNC(=O)CCc1c(C)c2cc3c(C)coc3cc2oc1=O the results were tim23-1 inh 10.9, PfHsp90 yeast 2 13.7, TIM10 inh 19.0, SUMO Mot1 rescue 17.8 and tim10-1 inh -4.6.
For Cc1cc(C(F)(F)F)n2nc(C(=O)O)c(Cl)c2n1 the results were tim23-1 inh -0.1, PfHsp90 yeast 2 7.5, TIM10 inh 2.0, SUMO Mot1 rescue 8.4 and tim10-1 inh -15.6.
Screening COCCOC(=O)c1sc2nc[nH]c(=O)c2c1C returned tim23-1 inh -8.9, PfHsp90 yeast 2 18.2, TIM10 inh 3.0, SUMO Mot1 rescue 6.6 and tim10-1 inh -2.4.
For COc1ccc2c(c1)C(=O)N(c1ccccc1C)C(=O)C2(C)C the results were tim23-1 inh 32.1, PfHsp90 yeast 2 6.7, TIM10 inh 33.2, SUMO Mot1 rescue -4.6, tim10-1 inh 47.3* and tim10-1 conf 29.6.
Screening COc1cccc(CNC(=O)c2cc3c(C)nc4ccccc4c3o2)c1 returned tim23-1 inh 11.6, PfHsp90 yeast 2 4.0, TIM10 inh -27.3, SUMO Mot1 rescue 46.1 and tim10-1 inh 9.1.
O=C(c1ccc(F)cc1)C1CCN(C(=S)Nc2ccccc2Cl)CC1 was read as tim23-1 inh 14.3, PfHsp90 yeast 2 -10.2, TIM10 inh 3.0, SUMO Mot1 rescue 11.2 and tim10-1 inh 9.9.
Screening COc1cccc2sc(N3CCN(C(=O)c4ccc([N+](=O)[O-])o4)CC3)nc12 returned tim23-1 inh -37.4, PfHsp90 yeast 2 -3.6, TIM10 inh 24.8, SUMO Mot1 rescue -7.0, tim10-1 inh 50.6* and tim10-1 conf 27.9.
`Cc1coc(C)c1C(=O)CC1(O)C(=O)N(CCc2ccccc2)c2ccccc21` (centres undefined) gave tim23-1 inh 27.4, TIM10 inh 4.1, SUMO Mot1 rescue 17.1, tim10-1 inh 43.9* and tim10-1 conf 33.5*.
`COc1ccc(N2CCN(C(=O)c3cc(-c4ccc(F)cc4)[nH]c3C)CC2)cc1` gave tim23-1 inh 32.2, PfHsp90 yeast 2 4.2, TIM10 inh 10.6, SUMO Mot1 rescue 375.7, tim10-1 inh 42.0* and tim10-1 conf 39.7*.
`COc1cc(N=c2ssnc2Cl)c(OC)cc1Cl` gave tim23-1 inh 44.5, PfHsp90 yeast 2 90.9*!, TIM10 inh 13.2, SUMO Mot1 rescue 242.5, tim10-1 inh 41.7*! and tim10-1 conf 50.8*.
`COCCn1c(C23CC4CC(CC(C4)C2)C3)n[nH]c1=S` gave tim23-1 inh 27.2, PfHsp90 yeast 2 -9.0, TIM10 inh 26.2, SUMO Mot1 rescue 3.9 and tim10-1 inh 29.7.
For CCCC(=O)N(CCN1CCOCC1)c1nc2c(C)ccc(C)c2s1 the results were tim23-1 inh 29.1, PfHsp90 yeast 2 3.1, TIM10 inh 4.6, SUMO Mot1 rescue 0.2, tim10-1 inh 42.3* and tim10-1 conf -4.0.
`CC/C(=N\NC(=S)Nc1cc(C)ccc1C)c1ccc(OC(F)F)cc1` gave tim23-1 inh 48.7, PfHsp90 yeast 2 -14.5, TIM10 inh 30.8, SUMO Mot1 rescue 2.7, tim10-1 inh 57.5* and tim10-1 conf 35.8*.
For O=C(NCc1ccccn1)c1ccc(Cl)c(S(=O)(=O)N2CCOCC2)c1 the results were tim23-1 inh 1.8, PfHsp90 yeast 2 2.8, TIM10 inh -6.4, SUMO Mot1 rescue -12.3 and tim10-1 inh -2.8.
For Cc1ccc(C(=O)NCCC2=CCCCC2)cc1S(=O)(=O)N1CCCCC1 the results were tim23-1 inh 38.9, PfHsp90 yeast 2 20.5, TIM10 inh 6.3, SUMO Mot1 rescue -10.8, tim10-1 inh 41.0* and tim10-1 conf 26.5.
For O=C(Nc1ccc2c(c1)OCO2)c1cccc2c1C(=O)N(Cc1cccnc1)C2 the results were tim23-1 inh 19.9, PfHsp90 yeast 2 5.2, TIM10 inh 35.2, SUMO Mot1 rescue 12.3, tim10-1 inh 42.9* and tim10-1 conf 33.6*.
For CCOc1cc(-c2cc(-c3ccc(C)cc3)nc(N)c2C#N)ccc1O the results were tim23-1 inh 21.7, PfHsp90 yeast 2 -17.0, TIM10 inh 32.9, SUMO Mot1 rescue -13.6, tim10-1 inh 42.5* and tim10-1 conf 25.9.
CCNc1ccc(Br)cc(C(=O)/C=C/c2c(Cl)cccc2Cl)c1=O was read as tim23-1 inh 33.0, PfHsp90 yeast 2 28.5, TIM10 inh 38.9, SUMO Mot1 rescue -15.9, tim10-1 inh 54.7* and tim10-1 conf 48.6*.
For Cc1nn(C)cc1CNC(=O)Nc1ccc(Br)cc1Cl the results were tim23-1 inh 8.3, TIM10 inh 8.8, SUMO Mot1 rescue 14.2 and tim10-1 inh 11.3.

Source: PubChem (several laboratories)
